The source made the active and inactive calls. The calls were made as follows: active = hit-call score of the fitted dose curve at least 0.9, where 1 is the maximum; inactive = score below 0.9.
Assays:
[1] = ATG_ERE_CIS: Attagene CIS-FACTORIAL HepG2 Assay for Estrogen Response Element (ERE) (AID 2282940); settings: HepG2 ERE cis-reporter, Attagene RNA transcript; actives raise or lower the signal
Procedure, shortened: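 HepG2 cells transiently transfected with cis-promoter-driven multiplexed reporter transcription units report endogenous TF activity. After 24 h compound exposure, reporter mRNA is quantified by RT-PCR with capillary electrophoresis fluorescence; bidirectional fitting versus DMSO baseline.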

[2] = ATG_Ets_CIS: Attagene CIS-FACTORIAL HepG2 Assay for human Erythroblast Transformation Specific (ETS) (AID 2282941); settings: HepG2 ETS cis-reporter transcription, actives raise or lower the signal
Procedure, shortened: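 HepG2 cells transfected with multiple cis-regulated reporter units measuring endogenous ETS-driven transcription, 24 h after dosing. Reporter mRNA quantified by RT-PCR with capillary electrophoresis; bidirectional fit relative to DMSO.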

[3] = biological target: Hepatocyte nuclear factor 3-beta (Homo sapiens) (UniProt Q9Y261); test: ATG_FoxA2_CIS: Attagene CIS-FACTORIAL HepG2 Assay for human Forkhead box A2 (FOXA2) (AID 2282942); settings: HepG2 cis-reporter transcription factor activity, 24 h; actives raise or lower the signal
Procedure, shortened: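 Endogenous transcription factor activity is captured via cis-element-driven reporter transcripts in transfected HepG2. Total RNA taken at 24 h post-dosing; labelled RT-PCR products resolved by capillary electrophoresis. Gain or loss fitted versus DMSO.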

[4] = ATG_FoxO_CIS: Attagene CIS-FACTORIAL HepG2 Assay for human Forkhead box O (FoxO) (AID 2282943); settings: HepG2 Attagene cis-reporter, FoxO element, mRNA; actives raise or lower the signal
Procedure, shortened: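 Human hepatoma HepG2 cells carry transiently introduced reporter transcription units controlled by cis promoter elements. Chemical treatment lasted 24 h, and mRNA signal was compared with DMSO.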

[5] = ATG_GATA_CIS: Attagene CIS-FACTORIAL HepG2 Assay for human GATA Binding Protein (AID 2282944); settings: HepG2 GATA cis-element reporter, Attagene multiplex mRNA; actives raise or lower the signal
Procedure, shortened: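 HepG2 cells transiently transfected with multiplexed cis-element reporter units reflecting endogenous transcription factor activity; reporter mRNA measured after 24 h dosing by RT-PCR, 6-FAM labeling, HpaI digestion and capillary electrophoresis. Bidirectional fitting versus DMSO baseline.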

[6] = ATG_GLI_CIS: Attagene CIS-FACTORIAL HepG2 Assay for human Zinc Finger Protein GLI1 (AID 2282945); settings: HepG2, Attagene cis-factorial reporter mRNA, GLI element; actives raise or lower the signal
Procedure, shortened: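 Bidirectional curve fits relative to DMSO, using reporter mRNA levels from RT-PCR plus capillary electrophoresis. Cells were HepG2 transiently carrying cis-regulated reporter constructs, harvested 24 h after dosing.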

[7] = ATG_GRE_CIS: Attagene CIS-FACTORIAL HepG2 Assay for human Glucocorticoid Response Elements (GRE) (AID 2282947); settings: HepG2 GRE cis-reporter, Attagene multiplex mRNA; actives raise or lower the signal
Procedure, shortened: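 Assay uses human hepatoma HepG2 cells transfected with cis-promoter reporter units, exposed 24 h. mRNA from reporters detected by RT-PCR plus capillary electrophoresis; DMSO serves as negative control and baseline.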

[8] = ATG_ISRE_CIS: Attagene CIS-FACTORIAL HepG2 Assay for human Interferon Regulatory Factor 1 (IRF1) binding to an Interferon-Stimulated Response Element (ISRE) (AID 2282948); settings: HepG2 ISRE cis-reporter (Attagene), mRNA transcription readout; actives raise or lower the signal
Procedure, shortened: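 Transiently transfected HepG2 cells carrying cis-element reporter units, dosed 24 hours. Reporter mRNA quantified by RT-PCR, fluorescent primer extension, HpaI digestion and capillary electrophoresis. Bidirectional fitting relative to DMSO.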

[9] = ATG_M_32_CIS: Attagene CIS-FACTORIAL HepG2 Assay for M32 Transcription Factor (Internal Marker) (AID 2282949); settings: HepG2 Attagene cis-factorial M32 reporter, mRNA; actives raise or lower the signal;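 also: background control marker of the multiplexed CIS panel rather than a real target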
Procedure, shortened: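 Following 24 h chemical exposure of HepG2 cells transiently expressing cis-promoter reporter constructs, reporter transcript levels were determined by RT-PCR with fluorescent labelling and capillary electrophoresis, then fitted bidirectionally against DMSO.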

[10] = ATG_M_06_CIS: Attagene CIS-FACTORIAL HepG2 Assay for M06 Transcription Factor (Internal Marker) (AID 2282950); settings: HepG2 Attagene CIS-FACTORIAL M06 internal marker reporter; actives raise or lower the signal
Procedure, shortened: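 HepG2 cells transiently transfected with cis-regulated multiple reporter transcription units were exposed to chemical for 24 h; reporter mRNA was quantified by RT-PCR, 6-FAM primer labelling, HpaI digestion and capillary electrophoresis, fitted bidirectionally against DMSO.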

[11] = biological target: Hypoxia-inducible factor 1-alpha (Homo sapiens) (UniProt Q16665); test: ATG_HIF1a_CIS: Attagene CIS-FACTORIAL HepG2 Assay for human Hypoxia Inducible Factor 1 (HIF1A) (AID 2282951); settings: HepG2 Attagene cis-factorial HIF1a reporter transcription; actives raise or lower the signal
Procedure, shortened: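 Activity is fitted in both directions relative to DMSO. Reporter transcripts are read by RT-PCR, fluorescent primer extension and capillary electrophoresis after 24 h chemical treatment. The cells are HepG2 carrying transiently transfected cis-element-driven reporter units responding to endogenous factors.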

[12] = biological target: Hepatocyte nuclear factor 6 (Homo sapiens) (UniProt Q9UBC0); test: ATG_HNF6_CIS: Attagene CIS-FACTORIAL HepG2 Assay for human Hepatocyte Nuclear Factor 6 (HNF6) (AID 2282952); settings: HepG2 Attagene cis-factorial HNF6 reporter transcription; actives raise or lower the signal
Procedure, shortened: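 Transiently transfected HepG2 cells expressing cis-regulated reporter transcription units were exposed to chemical for 24 h in a 24-well format. Reporter transcript abundance was determined by fluorescence capillary electrophoresis.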

[13] = biological target: Heat shock factor protein 1 (Homo sapiens) (UniProt Q00613); test: ATG_HSE_CIS: Attagene CIS-FACTORIAL HepG2 Assay for human Heat Shock Transcription Factor 1 (HSE) (AID 2282953); settings: HepG2 HSE cis-reporter, Attagene RNA transcription; actives raise or lower the signal
Procedure, shortened: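 HepG2 cells transiently transfected with multiple reporter transcription units under cis-regulatory promoter control, measuring endogenous transcription factor activity. After 24 h chemical exposure, reporter mRNA quantified by RT-PCR, fluorescent labelling, HpaI digestion and capillary electrophoresis; bidirectional fit versus DMSO.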

[14] = ATG_MRE_CIS: Attagene CIS-FACTORIAL HepG2 Assay for human Metal Responsive Element (MRE) (AID 2282954); settings: HepG2 MRE cis-reporter transcription, Attagene multiplex; actives raise or lower the signal
Procedure, shortened: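 After a 24 h chemical exposure, transiently transfected HepG2 cells yield RNA whose reporter sequences are amplified, FAM-labelled and sized by capillary electrophoresis. Curves are fitted bidirectionally relative to DMSO.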

[15] = ATG_PBREM_CIS: Attagene CIS-FACTORIAL HepG2 Assay for human Phenobarbital-responsive Enhancer Module (PBREM) (AID 2282955); settings: HepG2 PBREM cis-reporter, Attagene multiplexed transcription; actives raise or lower the signal
Procedure, shortened: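 Endogenous transcription factor activity was read from reporter transcripts in transiently transfected human HepG2 liver cells after 24 h dosing. RT-PCR products were fluorescently labelled, HpaI-cut and sized by capillary electrophoresis; activity fitted bidirectionally against DMSO baseline.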

[16] = biological target: Paired box protein Pax-6 (Homo sapiens) (UniProt P26367); test: ATG_Pax6_CIS: Attagene CIS-FACTORIAL HepG2 Assay for human Paired Box 6 (PAX6) (AID 2282956); settings: HepG2 CIS-FACTORIAL PAX6 reporter transcription, RNA readout; actives raise or lower the signal
Procedure, shortened: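 HepG2 cells transiently transfected with cis-promoter-driven multiplexed reporter units sensing endogenous transcription factor activity; 24 h chemical exposure. Reporter mRNA quantified by RT-PCR, 6-FAM labelling, HpaI digestion and capillary electrophoresis; bidirectional fit versus DMSO baseline.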

[17] = ATG_PXRE_CIS: Attagene CIS-FACTORIAL HepG2 Assay for human Pregnane X Receptor Element (PXRE) (AID 2282957); settings: HepG2 Attagene CIS-FACTORIAL PXRE reporter, mRNA; actives raise or lower the signal
Procedure, shortened: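 Cis-element reporter mRNA in human hepatoma HepG2 cells is measured 24 h post-dosing by RT-PCR, primer-extension labeling and capillary electrophoresis; gain or loss of signal is fitted relative to DMSO.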

[18] = ATG_PPRE_CIS: Attagene CIS-FACTORIAL HepG2 Assay for human Peroxisome Proliferator-activated Response Element (PPRE) (AID 2282958); settings: HepG2 PPRE cis-element reporter, Attagene transcription factor profiling; actives raise or lower the signal
Procedure, shortened: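 Endogenous PPRE-driven transcription is measured in HepG2 cells carrying transfected multi-reporter constructs. Reporter transcripts are quantified by RT-PCR, HpaI digestion and capillary electrophoresis 24 h after dosing. DMSO baseline, bidirectional fit.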

[19] = ATG_RORE_CIS: Attagene CIS-FACTORIAL HepG2 Assay for human RAR-related Orphan Receptor Element (RORE) (AID 2282959); settings: HepG2 Attagene cis-factorial RORE reporter, mRNA; actives raise or lower the signal
Procedure, shortened: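 RORE reporter transcripts reflecting endogenous factor activity were read after 24 h compound exposure of transfected HepG2 cells, using reverse transcription, PCR, fluorescent labelling and capillary electrophoresis sizing. Gain or loss fitted against DMSO.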

[20] = biological target: Bile acid receptor (Homo sapiens) (UniProt Q96RI1); test: ATG_IR1_CIS: Attagene CIS-FACTORIAL HepG2 Assay for human Nuclear Receptor Subfamily 1 Group H Member 4 (NR1H4), IR1 submotif (AID 2282946); settings: IR1 reporter transcription, actives raise or lower the signal
Procedure, shortened: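 Cells (human HepG2) carry transiently transfected cis-promoter reporter transcription units. Compounds are incubated 24 h, total RNA is reverse-transcribed and amplified, and labelled fragments are resolved by capillary electrophoresis. Curves use DMSO as baseline.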

Measured: AC50

Heat shock factor protein 1 (Homo sapiens), sequence (Q00613 whole entry, looked up): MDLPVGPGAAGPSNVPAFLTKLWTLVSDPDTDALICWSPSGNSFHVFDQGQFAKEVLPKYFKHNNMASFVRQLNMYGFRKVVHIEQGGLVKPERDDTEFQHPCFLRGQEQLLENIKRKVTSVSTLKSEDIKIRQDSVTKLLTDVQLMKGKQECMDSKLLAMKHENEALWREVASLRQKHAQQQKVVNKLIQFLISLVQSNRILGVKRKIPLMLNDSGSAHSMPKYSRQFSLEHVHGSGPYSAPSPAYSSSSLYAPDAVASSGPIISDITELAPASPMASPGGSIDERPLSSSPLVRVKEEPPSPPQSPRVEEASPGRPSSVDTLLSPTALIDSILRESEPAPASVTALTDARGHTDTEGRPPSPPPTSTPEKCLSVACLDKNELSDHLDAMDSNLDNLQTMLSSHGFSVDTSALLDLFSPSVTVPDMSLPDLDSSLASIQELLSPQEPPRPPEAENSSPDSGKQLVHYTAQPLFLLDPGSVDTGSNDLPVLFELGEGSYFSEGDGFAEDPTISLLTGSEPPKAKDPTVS
Hepatocyte nuclear factor 3-beta (Homo sapiens), sequence (Q9Y261 whole entry, looked up): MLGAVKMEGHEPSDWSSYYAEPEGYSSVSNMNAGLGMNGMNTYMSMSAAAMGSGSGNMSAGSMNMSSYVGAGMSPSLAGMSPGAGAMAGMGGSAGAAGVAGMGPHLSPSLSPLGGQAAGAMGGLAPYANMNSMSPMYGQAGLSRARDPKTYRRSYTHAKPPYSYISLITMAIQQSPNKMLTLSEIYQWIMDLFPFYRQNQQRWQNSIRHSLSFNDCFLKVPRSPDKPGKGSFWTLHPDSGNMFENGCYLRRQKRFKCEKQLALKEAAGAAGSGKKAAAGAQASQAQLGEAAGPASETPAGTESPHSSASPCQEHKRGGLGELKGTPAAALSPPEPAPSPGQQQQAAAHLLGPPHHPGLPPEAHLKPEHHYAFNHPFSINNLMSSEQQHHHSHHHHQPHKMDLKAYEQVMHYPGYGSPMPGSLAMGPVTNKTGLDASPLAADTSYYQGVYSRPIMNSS
Paired box protein Pax-6 (Homo sapiens), sequence (P26367 whole entry, looked up): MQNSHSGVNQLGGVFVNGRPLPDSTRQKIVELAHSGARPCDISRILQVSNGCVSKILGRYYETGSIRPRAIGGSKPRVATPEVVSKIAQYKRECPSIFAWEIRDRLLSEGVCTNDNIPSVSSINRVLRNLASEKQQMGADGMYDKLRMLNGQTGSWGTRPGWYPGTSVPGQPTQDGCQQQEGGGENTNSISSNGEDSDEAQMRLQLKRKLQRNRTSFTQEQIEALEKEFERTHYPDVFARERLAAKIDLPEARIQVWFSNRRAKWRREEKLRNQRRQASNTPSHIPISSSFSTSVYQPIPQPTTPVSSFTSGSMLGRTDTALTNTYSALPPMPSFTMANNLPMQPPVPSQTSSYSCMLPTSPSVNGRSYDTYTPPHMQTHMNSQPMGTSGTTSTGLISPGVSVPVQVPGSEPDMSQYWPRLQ
Hypoxia-inducible factor 1-alpha (Homo sapiens), sequence (Q16665 whole entry, looked up): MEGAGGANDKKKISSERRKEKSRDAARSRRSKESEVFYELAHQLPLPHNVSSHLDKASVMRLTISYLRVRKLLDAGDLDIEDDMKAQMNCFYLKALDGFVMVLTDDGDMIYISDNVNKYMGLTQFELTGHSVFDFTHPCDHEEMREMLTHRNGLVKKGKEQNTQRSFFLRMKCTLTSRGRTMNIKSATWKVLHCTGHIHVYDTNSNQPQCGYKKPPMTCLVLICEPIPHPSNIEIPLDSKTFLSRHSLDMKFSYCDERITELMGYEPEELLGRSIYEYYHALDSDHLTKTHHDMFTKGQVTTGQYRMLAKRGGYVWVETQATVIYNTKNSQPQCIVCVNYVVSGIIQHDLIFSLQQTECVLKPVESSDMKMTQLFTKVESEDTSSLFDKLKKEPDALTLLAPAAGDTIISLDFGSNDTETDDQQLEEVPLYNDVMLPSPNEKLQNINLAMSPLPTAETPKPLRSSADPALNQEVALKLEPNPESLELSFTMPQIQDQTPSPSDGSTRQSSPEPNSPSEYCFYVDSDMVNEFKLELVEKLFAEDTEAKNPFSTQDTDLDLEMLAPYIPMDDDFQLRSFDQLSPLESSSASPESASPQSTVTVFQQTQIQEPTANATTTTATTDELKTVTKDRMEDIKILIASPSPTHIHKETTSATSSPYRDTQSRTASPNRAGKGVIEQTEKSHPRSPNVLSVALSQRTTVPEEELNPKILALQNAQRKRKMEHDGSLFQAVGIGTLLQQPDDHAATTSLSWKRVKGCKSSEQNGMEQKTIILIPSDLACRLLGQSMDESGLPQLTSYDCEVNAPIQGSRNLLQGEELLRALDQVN
Hepatocyte nuclear factor 6 (Homo sapiens), sequence (Q9UBC0 whole entry, looked up): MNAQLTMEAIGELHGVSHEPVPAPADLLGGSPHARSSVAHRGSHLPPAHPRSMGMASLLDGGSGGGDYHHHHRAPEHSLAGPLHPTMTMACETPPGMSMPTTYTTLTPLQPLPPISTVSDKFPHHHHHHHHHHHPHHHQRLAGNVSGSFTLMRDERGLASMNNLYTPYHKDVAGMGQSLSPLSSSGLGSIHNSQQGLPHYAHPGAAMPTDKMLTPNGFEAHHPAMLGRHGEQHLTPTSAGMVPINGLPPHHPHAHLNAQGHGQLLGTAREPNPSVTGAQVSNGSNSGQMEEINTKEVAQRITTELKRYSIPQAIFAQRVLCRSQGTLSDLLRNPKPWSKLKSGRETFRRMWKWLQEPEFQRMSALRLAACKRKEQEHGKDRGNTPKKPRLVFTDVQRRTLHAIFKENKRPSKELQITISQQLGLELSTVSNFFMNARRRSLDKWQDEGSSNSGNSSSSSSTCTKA
Bile acid receptor (Homo sapiens), sequence (Q96RI1 whole entry, looked up, the tested form may be a part): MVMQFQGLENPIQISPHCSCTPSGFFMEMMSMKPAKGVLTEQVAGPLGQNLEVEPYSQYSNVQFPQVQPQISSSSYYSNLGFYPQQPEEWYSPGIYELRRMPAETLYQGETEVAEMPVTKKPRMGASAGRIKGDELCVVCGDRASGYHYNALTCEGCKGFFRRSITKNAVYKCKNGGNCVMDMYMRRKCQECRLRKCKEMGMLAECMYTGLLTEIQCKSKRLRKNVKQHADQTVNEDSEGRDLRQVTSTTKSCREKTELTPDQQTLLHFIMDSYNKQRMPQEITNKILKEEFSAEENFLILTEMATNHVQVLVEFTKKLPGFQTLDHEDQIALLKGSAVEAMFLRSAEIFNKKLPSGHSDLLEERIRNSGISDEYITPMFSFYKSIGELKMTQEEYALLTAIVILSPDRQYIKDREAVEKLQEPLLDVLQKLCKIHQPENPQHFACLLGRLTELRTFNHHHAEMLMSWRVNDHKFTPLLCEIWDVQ

OC[P+](CO)(CO)CO
not listed: [18] | [19] | [20]
inactive: all other assays above

Cc1cccc(N=Nc2ccc(N(C)C)cc2)c1
active: [17] 10.5 µM
not listed: [20]
inactive: all other assays above

O=C(CCl)Nc1ccccc1
inactive: [1] | [2] | [3] | [10] | [12] | [15] | [19]
active: [4] 83.2 µM | [5] 161 µM | [6] 25.5 µM | [7] 177 µM | [8] 54.9 µM | [9] 134 µM | [11] 69.2 µM | [13] 49 µM | [14] 56.4 µM | [16] 72.6 µM | [17] 33.4 µM | [18] 3.66 µM

CC(C)=CC1C(C(=O)OCc2cccc(Oc3ccccc3)c2)C1(C)C (configuration not stated)
active: [1] 100 µM
not listed: [14] | [17] | [18]
inactive: all other assays above
